Experimental data taken from PubChem BioAssay (Tox21).
Unmarked numbers belong to inactive results. Inconclusive results are not listed. Calls of active or inactive are those of the source. Calls follow the shape of the full dose curve.

Each molecule was assayed against Acetylcholinesterase (Homo sapiens) (UniProt P22303) (assay: Acetylcholinesterase (AChE) small molecule antagonists: fluorescence cell-based qHTS assay (AID 1347398; also: nearly all actives have a fitted effect of over 50% in size; also: potency is read from the fitted curve at half-maximal effect)). Conditions: SH-SY5Y cells; Potency: AChE activity; outcome: AChE activity; series mostly up to 115 µM; activity change, negative = inhibition: at the top concentration.
Acetylcholinesterase (Homo sapiens), sequence (P22303 whole entry, looked up): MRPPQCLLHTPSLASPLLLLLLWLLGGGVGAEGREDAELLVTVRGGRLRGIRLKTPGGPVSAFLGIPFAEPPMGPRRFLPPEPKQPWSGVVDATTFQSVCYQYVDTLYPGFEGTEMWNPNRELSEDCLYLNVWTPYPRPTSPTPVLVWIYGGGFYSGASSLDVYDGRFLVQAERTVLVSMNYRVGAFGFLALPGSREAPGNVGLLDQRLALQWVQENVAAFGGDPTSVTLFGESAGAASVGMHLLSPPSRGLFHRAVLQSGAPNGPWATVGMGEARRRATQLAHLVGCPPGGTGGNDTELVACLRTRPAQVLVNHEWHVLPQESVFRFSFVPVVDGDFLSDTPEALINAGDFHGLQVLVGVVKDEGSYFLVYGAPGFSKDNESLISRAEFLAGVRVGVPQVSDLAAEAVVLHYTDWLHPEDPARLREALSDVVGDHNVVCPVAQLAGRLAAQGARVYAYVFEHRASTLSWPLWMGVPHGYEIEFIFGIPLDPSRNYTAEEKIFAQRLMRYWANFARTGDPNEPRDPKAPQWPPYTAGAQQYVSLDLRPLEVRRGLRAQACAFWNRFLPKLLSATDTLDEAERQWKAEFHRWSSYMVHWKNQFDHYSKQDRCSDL
Method in brief: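 Fluorimetric cell-based assay: intact SH-SY5Y cells, 30 min compound preincubation at 37 C, acetylthiocholine substrate with thiol probe Thiolite Green, 40 min RT development, fluorescence 490/520 nm.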
% is scaled to controls: 0 for no effect and ±100 for the full control effect.

Structure (SMILES)	Potency	activity change, negative = inhibition
CC1CC(OC(=O)c2ccccc2O)CC(C)(C)C1 (stereo not given)	inactive	
Cc1ccc2ncccc2c1	inactive	
COC(=O)Nc1nc2ccc(Sc3ccccc3)cc2[nH]1	inactive	
O=C1[C@H](CC[C@H](O)c2ccc(F)cc2)[C@@H](c2ccc(O)cc2)N1c1ccc(F)cc1		-10.2% [at 53.7 µM]
CC(C)(C)C(=O)C(Oc1ccc(Cl)cc1)n1ccnc1 (stereo not given)		7.09% [at 53.7 µM]
CC(C)(O)C(=O)c1ccc(OCCO)cc1		8.63%
ClC1=C(Cl)C1(Cl)Cl		1.72%
O=[N+]([O-])c1ccc(Oc2ccc([N+](=O)[O-])cc2)cc1		-4.21%
c1ccc2[nH]ccc2c1	inactive	
COC(=O)c1ccc(C)cc1	inactive	
CCCCCC[C@@H](O)C/C=C\CCCCCCCC(=O)OC		-11.9%
C[Si](C)(CCCN)O[Si](C)(C)CCCN		3.87%
O=C(O)c1cc2ccccc2cc1O	inactive	
CN(C)CCCN	inactive	
CC(=O)CC(C)(C)C1CCCCC1		5.99%
NS(=O)(=O)c1ccc(Cl)c(S(N)(=O)=O)c1		5.5% [at 53.7 µM]
Nc1ccc(O)cc1	inactive	
CCc1ccc(O)cc1	inactive	
Nc1ccc(O)c(C(=O)O)c1	inactive	
C/C=C/C=C/CO		-5.94%

Structure (SMILES)	Potency	activity change, negative = inhibition
O=[Se](O)O	inactive	
Cc1cc(O)c(Cl)c(C)c1Cl		0.454%
OC(CCCN1CCCCC1)(c1ccccc1)c1ccccc1		4.22% [at 53.7 µM]
CCN(CC)CCSC(=O)C(c1ccccc1)c1ccccc1		5.37% [at 53.7 µM]
Cc1ccc(N)c(S(=O)(=O)O)c1	inactive	
OCC1CC=CCC1 (stereo not given)		2.57%
C/C(=C1\CCOC(=O)S1)N(C=O)Cc1cnc(C)nc1N		-15.4% [at 53.7 µM]
Cc1c(Cn2ccnc2)c2ccccc2n1CCC(=O)O		6.32% [at 53.7 µM]
c1cc(N(CC2CO2)CC2CO2)ccc1Cc1ccc(N(CC2CO2)CC2CO2)cc1 (stereo not given)		-10.8%
c1ccc(Oc2ccccc2)cc1	inactive	
Nc1ncn([C@H]2C[C@H](O)[C@@H](CO)O2)c(=O)n1		4.8% [at 53.7 µM]
CCCCCCC=O	inactive	
Cc1nc2ccc(Cl)cc2[nH]1	25.1 µM (active)	
C[C@]12CCC(=O)C=C1[C@@H]1C[C@@H]1[C@H]1[C@@H]3[C@@H]4C[C@@H]4[C@@]4(CCC(=O)O4)[C@@]3(C)CC[C@@H]12		-2.26% [at 53.7 µM]
Cc1cn([C@H]2C[C@H](F)[C@@H](CO)O2)c(=O)[nH]c1=O		0.192% [at 53.7 µM]
O=C1CCCCCN1	inactive	
c1ccc(COCc2ccccc2)cc1		1.97%
O=S(O)O		0.464% [at 23.8 µM]
CC(=O)Nc1ccc(OC(=O)c2ccccc2OC(C)=O)cc1		0.758% [at 53.7 µM]
C=CC(C)(CCC=C(C)C)OC(=O)c1ccccc1 (stereo not given)		-1.11%

The molecules below were run against Acetylcholinesterase (Homo sapiens) (UniProt P22303) (assay: Acetylcholinesterase (AChE) small molecule antagonists: enzyme-based qHTS assay with human liver microsomes (AID 1347399; also: nearly all actives have a fitted effect of over 60% in size)). Conditions: Potency: qHTS inhibition; outcome: qHTS inhibition; series mostly up to 115 µM; activity change, negative = inhibition: at the top concentration.
Method in brief: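 Recombinant human AChE (50 mU/mL in the enzyme mix) and human liver microsomes (0.25 mg/mL final) were preincubated with compound and NADPH (0.25 mg/mL final) for 30 min at 37 C. Acetylthiocholine/DTNB was then added; thiocholine was read colorimetrically after 10 min at room temperature.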

Structure (SMILES)	Potency	activity change, negative = inhibition
CC1CC(OC(=O)c2ccccc2O)CC(C)(C)C1 (stereo not given)	inactive	
Cc1ccc2ncccc2c1	inactive	
COC(=O)Nc1nc2ccc(Sc3ccccc3)cc2[nH]1	inactive	
O=C1[C@H](CC[C@H](O)c2ccc(F)cc2)[C@@H](c2ccc(O)cc2)N1c1ccc(F)cc1		-0.507% [at 53 µM]
CC(C)(C)C(=O)C(Oc1ccc(Cl)cc1)n1ccnc1 (stereo not given)		-0.443% [at 53 µM]
CC(C)(O)C(=O)c1ccc(OCCO)cc1		-0.565%
ClC1=C(Cl)C1(Cl)Cl		0.24%
O=[N+]([O-])c1ccc(Oc2ccc([N+](=O)[O-])cc2)cc1		1.2%
c1ccc2[nH]ccc2c1	inactive	
COC(=O)c1ccc(C)cc1	inactive	
CCCCCC[C@@H](O)C/C=C\CCCCCCCC(=O)OC		-0.171%
C[Si](C)(CCCN)O[Si](C)(C)CCCN		1%
O=C(O)c1cc2ccccc2cc1O	inactive	
CN(C)CCCN	inactive	
CC(=O)CC(C)(C)C1CCCCC1		-1.18%
NS(=O)(=O)c1ccc(Cl)c(S(N)(=O)=O)c1		-0.464% [at 53 µM]
Nc1ccc(O)cc1	inactive	
CCc1ccc(O)cc1	inactive	
Nc1ccc(O)c(C(=O)O)c1	inactive	
C/C=C/C=C/CO		5.62%

Structure (SMILES)	Potency	activity change, negative = inhibition
O=[Se](O)O	inactive	
Cc1cc(O)c(Cl)c(C)c1Cl		2.04%
OC(CCCN1CCCCC1)(c1ccccc1)c1ccccc1		-0.457% [at 53 µM]
CCN(CC)CCSC(=O)C(c1ccccc1)c1ccccc1		0.443% [at 53 µM]
Cc1ccc(N)c(S(=O)(=O)O)c1	inactive	
OCC1CC=CCC1 (stereo not given)		0.224%
C/C(=C1\CCOC(=O)S1)N(C=O)Cc1cnc(C)nc1N		0.336% [at 53 µM]
Cc1c(Cn2ccnc2)c2ccccc2n1CCC(=O)O		-0.737% [at 53 µM]
c1cc(N(CC2CO2)CC2CO2)ccc1Cc1ccc(N(CC2CO2)CC2CO2)cc1 (stereo not given)		0.611%
c1ccc(Oc2ccccc2)cc1	inactive	
Nc1ncn([C@H]2C[C@H](O)[C@@H](CO)O2)c(=O)n1		-1.34% [at 53 µM]
CCCCCCC=O	inactive	
Cc1nc2ccc(Cl)cc2[nH]1		-2.57%
C[C@]12CCC(=O)C=C1[C@@H]1C[C@@H]1[C@H]1[C@@H]3[C@@H]4C[C@@H]4[C@@]4(CCC(=O)O4)[C@@]3(C)CC[C@@H]12		-0.147% [at 53 µM]
Cc1cn([C@H]2C[C@H](F)[C@@H](CO)O2)c(=O)[nH]c1=O		3.69% [at 53 µM]
O=C1CCCCCN1	inactive	
c1ccc(COCc2ccccc2)cc1		-2.53%
O=S(O)O		-0.486% [at 23.6 µM]
CC(=O)Nc1ccc(OC(=O)c2ccccc2OC(C)=O)cc1		-2.91% [at 53 µM]
C=CC(C)(CCC=C(C)C)OC(=O)c1ccccc1 (stereo not given)		0.817%
